Measured values from publication PMC7862700, “An all-to-all approach to the identification of sequence-specific readers for epigenetic DNA modifications on cytosine”.

Key:
Experiment in all cases: DAPPL (digital affinity profiling via proximity ligation, sequencing); 10 mM Tris-HCl pH 7.5, 50 mM NaCl, 1 mM DTT, 4% glycerol, room temperature, 30 min; GST-TFs on glutathione beads, 16-mer random dsDNA library, 0.1% formaldehyde crosslink after washing; high values mean tight binding
Settings in all cases: protein: recombinant; tags: N-terminal GST; dsDNA, one strand shown
FEV = biological target: T1, FEV (Homo sapiens, UniProt Q99581 1-238)
T1 sequence: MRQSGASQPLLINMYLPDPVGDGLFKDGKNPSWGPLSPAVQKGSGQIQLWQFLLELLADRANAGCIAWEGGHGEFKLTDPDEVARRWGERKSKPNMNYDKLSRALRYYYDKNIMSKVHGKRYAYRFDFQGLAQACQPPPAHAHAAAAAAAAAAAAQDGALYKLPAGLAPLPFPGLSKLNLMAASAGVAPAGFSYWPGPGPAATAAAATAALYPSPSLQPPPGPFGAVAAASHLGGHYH
Procedure, shortened: (§1)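 Yeast served to express human transcription factors as GST fusions, which were then captured on glutathione beads and labelled with DNA barcodes. Pooled with a tag-only sample, they were incubated with 200 nmole of a 16-mer random double-stranded DNA library for 30 min at room temperature in Tris/NaCl/DTT/glycerol buffer, washed, crosslinked with 0.1% formaldehyde, ligated by proximity, amplified by PCR and sequenced. Dividing each hexamer's read frequency for a factor by its frequency for the tag-only sample gives the binding signal.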

ETV5 = ETV5 (Homo sapiens, UniProt P41161 1-510)
Chain of ETV5 (P41161 whole entry): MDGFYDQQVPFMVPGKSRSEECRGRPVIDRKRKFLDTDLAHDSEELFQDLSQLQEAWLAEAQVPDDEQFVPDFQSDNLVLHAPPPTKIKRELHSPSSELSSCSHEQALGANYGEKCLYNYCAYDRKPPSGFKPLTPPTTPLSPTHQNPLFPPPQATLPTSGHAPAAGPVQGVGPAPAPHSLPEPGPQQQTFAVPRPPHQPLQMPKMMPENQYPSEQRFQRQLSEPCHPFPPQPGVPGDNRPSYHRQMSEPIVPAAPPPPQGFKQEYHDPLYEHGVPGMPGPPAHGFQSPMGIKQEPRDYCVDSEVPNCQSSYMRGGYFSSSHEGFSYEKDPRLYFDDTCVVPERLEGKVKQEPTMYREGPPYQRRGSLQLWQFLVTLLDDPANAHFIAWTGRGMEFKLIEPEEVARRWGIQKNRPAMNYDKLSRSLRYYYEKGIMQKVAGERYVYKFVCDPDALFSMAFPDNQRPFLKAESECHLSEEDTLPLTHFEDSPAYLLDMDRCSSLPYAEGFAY
Procedure, shortened: as §1

SPIC = biological target: T2, SPIC (Homo sapiens, UniProt Q8N5J4 1-248)
T2 sequence: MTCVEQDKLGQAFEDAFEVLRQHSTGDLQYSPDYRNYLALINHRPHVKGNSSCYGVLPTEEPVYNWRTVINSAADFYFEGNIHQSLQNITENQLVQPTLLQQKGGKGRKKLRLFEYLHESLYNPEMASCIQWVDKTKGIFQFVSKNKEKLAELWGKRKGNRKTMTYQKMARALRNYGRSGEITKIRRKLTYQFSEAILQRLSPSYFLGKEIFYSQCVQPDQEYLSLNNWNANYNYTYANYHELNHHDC
Procedure, shortened: as §1

ELF4 = ELF4 (Homo sapiens, UniProt Q99607 1-663)
Chain of ELF4 (Q99607 whole entry): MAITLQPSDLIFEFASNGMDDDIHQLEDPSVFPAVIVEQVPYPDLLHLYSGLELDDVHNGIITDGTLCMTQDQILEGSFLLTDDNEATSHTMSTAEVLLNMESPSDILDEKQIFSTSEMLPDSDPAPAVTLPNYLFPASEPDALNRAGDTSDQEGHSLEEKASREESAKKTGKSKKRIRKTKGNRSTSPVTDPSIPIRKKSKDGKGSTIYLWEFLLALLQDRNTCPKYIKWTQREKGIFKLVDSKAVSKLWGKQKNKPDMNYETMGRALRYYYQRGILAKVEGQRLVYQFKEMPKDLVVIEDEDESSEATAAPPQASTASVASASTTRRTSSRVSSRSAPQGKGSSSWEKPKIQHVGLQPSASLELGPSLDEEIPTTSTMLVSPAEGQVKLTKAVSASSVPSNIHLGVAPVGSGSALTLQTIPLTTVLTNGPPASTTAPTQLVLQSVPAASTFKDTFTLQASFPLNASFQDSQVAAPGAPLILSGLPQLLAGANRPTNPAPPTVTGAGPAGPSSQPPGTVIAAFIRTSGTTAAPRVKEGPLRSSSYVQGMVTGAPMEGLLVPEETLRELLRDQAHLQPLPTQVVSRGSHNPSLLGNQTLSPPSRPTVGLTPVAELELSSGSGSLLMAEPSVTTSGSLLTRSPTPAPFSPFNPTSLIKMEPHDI
Procedure, shortened: as §1

ELK4 = biological target: T3, ELK4 (Homo sapiens, UniProt P28324-2 1-405)
T3 sequence: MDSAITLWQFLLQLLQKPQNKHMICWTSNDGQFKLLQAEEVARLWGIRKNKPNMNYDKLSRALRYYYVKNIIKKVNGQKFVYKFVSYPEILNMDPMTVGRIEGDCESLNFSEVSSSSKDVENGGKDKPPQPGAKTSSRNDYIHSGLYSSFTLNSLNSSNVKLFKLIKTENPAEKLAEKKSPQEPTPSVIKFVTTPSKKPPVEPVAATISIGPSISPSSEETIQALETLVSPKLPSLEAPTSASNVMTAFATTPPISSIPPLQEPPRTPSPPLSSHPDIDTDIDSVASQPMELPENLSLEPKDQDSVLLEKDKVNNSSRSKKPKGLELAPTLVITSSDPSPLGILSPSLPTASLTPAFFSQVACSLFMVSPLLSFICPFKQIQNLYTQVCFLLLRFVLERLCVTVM
Procedure, shortened: as §1

ETV2 = biological target: T4, ETV2 (Homo sapiens, UniProt O00321 1-342)
T4 sequence: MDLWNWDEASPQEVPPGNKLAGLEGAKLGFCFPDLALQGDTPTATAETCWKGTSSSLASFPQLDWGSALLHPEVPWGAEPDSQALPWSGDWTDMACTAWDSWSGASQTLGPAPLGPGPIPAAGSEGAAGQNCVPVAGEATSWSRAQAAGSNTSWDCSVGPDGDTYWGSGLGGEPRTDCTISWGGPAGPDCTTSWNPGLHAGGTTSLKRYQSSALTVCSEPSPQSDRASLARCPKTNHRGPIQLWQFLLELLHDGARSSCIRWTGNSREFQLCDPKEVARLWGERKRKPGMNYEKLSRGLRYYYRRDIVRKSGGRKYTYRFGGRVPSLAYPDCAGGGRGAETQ
Procedure, shortened: as §1

ELF3 = biological target: T5, ELF3 (Homo sapiens, UniProt P78545 1-371)
T5 sequence: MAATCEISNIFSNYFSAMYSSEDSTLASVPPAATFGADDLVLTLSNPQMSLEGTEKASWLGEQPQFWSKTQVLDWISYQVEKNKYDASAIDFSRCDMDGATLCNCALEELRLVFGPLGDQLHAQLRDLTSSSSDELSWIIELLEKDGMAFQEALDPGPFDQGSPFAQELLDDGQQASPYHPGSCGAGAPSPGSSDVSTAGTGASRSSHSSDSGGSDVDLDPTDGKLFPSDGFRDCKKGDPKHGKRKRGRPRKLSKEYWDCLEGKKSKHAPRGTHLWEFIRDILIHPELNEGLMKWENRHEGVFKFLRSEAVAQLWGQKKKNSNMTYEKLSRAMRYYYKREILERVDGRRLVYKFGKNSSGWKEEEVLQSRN
Procedure, shortened: as §1

ETV1 = ETV1 (Homo sapiens, UniProt P50549 1-477)
Chain of ETV1 (P50549 whole entry): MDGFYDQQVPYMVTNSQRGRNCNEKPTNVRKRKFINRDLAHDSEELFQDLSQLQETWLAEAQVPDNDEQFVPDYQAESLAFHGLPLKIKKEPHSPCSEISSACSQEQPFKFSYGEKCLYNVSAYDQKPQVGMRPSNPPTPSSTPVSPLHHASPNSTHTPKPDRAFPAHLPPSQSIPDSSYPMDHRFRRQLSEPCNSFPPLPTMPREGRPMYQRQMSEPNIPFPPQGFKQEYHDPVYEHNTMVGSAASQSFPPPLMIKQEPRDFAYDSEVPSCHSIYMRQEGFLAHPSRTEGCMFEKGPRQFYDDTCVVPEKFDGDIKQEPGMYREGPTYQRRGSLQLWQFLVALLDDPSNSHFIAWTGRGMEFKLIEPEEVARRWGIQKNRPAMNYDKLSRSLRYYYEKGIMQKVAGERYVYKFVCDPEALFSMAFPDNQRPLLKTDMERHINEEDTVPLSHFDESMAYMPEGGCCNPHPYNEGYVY
Procedure, shortened: as §1

Sequence | binding signal (FEV) | binding signal (ETV5) | binding signal (SPIC) | binding signal (ELF4) | binding signal (ELK4) | binding signal (ETV2) | binding signal (ELF3) | binding signal (ETV1)
CACATC | 1.71 fold enrichment (6-mer frequency, TF over GST control) | 1.5 fold enrichment (6-mer frequency, TF over GST control) | 1.31 fold enrichment (6-mer frequency, TF over GST control) | 1.36 fold enrichment (6-mer frequency, TF over GST control) | 1.45 fold enrichment (6-mer frequency, TF over GST control) | 1.44 fold enrichment (6-mer frequency, TF over GST control) | 1.34 fold enrichment (6-mer frequency, TF over GST control) | 1.38 fold enrichment (6-mer frequency, TF over GST control)
CAATGC | 1.16 fold enrichment (6-mer frequency, TF over GST control) | 1.22 fold enrichment (6-mer frequency, TF over GST control) | 1.12 fold enrichment (6-mer frequency, TF over GST control) | 1.3 fold enrichment (6-mer frequency, TF over GST control) | 1.21 fold enrichment (6-mer frequency, TF over GST control) | 1.21 fold enrichment (6-mer frequency, TF over GST control) | 1.22 fold enrichment (6-mer frequency, TF over GST control) | 1.12 fold enrichment (6-mer frequency, TF over GST control)
TTGGCC | 1.14 fold enrichment (6-mer frequency, TF over GST control) | 1.12 fold enrichment (6-mer frequency, TF over GST control) | 1.06 fold enrichment (6-mer frequency, TF over GST control) | 1.18 fold enrichment (6-mer frequency, TF over GST control) | 1.08 fold enrichment (6-mer frequency, TF over GST control) | 1.08 fold enrichment (6-mer frequency, TF over GST control) | 1.12 fold enrichment (6-mer frequency, TF over GST control) | 1.02 fold enrichment (6-mer frequency, TF over GST control)
CTATGT | 1.09 fold enrichment (6-mer frequency, TF over GST control) | 1.01 fold enrichment (6-mer frequency, TF over GST control) | 1.01 fold enrichment (6-mer frequency, TF over GST control) | 1.18 fold enrichment (6-mer frequency, TF over GST control) | 1.15 fold enrichment (6-mer frequency, TF over GST control) | 1.14 fold enrichment (6-mer frequency, TF over GST control) | 1.23 fold enrichment (6-mer frequency, TF over GST control) | 1 fold enrichment (6-mer frequency, TF over GST control)
TGCGGA | 1.19 fold enrichment (6-mer frequency, TF over GST control) | 1.47 fold enrichment (6-mer frequency, TF over GST control) | 1.44 fold enrichment (6-mer frequency, TF over GST control) | 1.24 fold enrichment (6-mer frequency, TF over GST control) | 1.13 fold enrichment (6-mer frequency, TF over GST control) | 1.37 fold enrichment (6-mer frequency, TF over GST control) | 1.74 fold enrichment (6-mer frequency, TF over GST control) | 1.37 fold enrichment (6-mer frequency, TF over GST control)
GCAATG | 1.08 fold enrichment (6-mer frequency, TF over GST control) | 1.09 fold enrichment (6-mer frequency, TF over GST control) | 1.08 fold enrichment (6-mer frequency, TF over GST control) | 1.04 fold enrichment (6-mer frequency, TF over GST control) | 1.13 fold enrichment (6-mer frequency, TF over GST control) | 1.07 fold enrichment (6-mer frequency, TF over GST control) | 1.17 fold enrichment (6-mer frequency, TF over GST control) | 1.06 fold enrichment (6-mer frequency, TF over GST control)
GGTTCA | 1.1 fold enrichment (6-mer frequency, TF over GST control) | 1.03 fold enrichment (6-mer frequency, TF over GST control) | 1.14 fold enrichment (6-mer frequency, TF over GST control) | 1.08 fold enrichment (6-mer frequency, TF over GST control) | 1.14 fold enrichment (6-mer frequency, TF over GST control) | 1.14 fold enrichment (6-mer frequency, TF over GST control) | 1.07 fold enrichment (6-mer frequency, TF over GST control) | 1.07 fold enrichment (6-mer frequency, TF over GST control)
CGTCAC | 1.26 fold enrichment (6-mer frequency, TF over GST control) | 1.24 fold enrichment (6-mer frequency, TF over GST control) | 1.18 fold enrichment (6-mer frequency, TF over GST control) | 1.31 fold enrichment (6-mer frequency, TF over GST control) | 1.24 fold enrichment (6-mer frequency, TF over GST control) | 1.12 fold enrichment (6-mer frequency, TF over GST control) | 1.21 fold enrichment (6-mer frequency, TF over GST control) | 1.2 fold enrichment (6-mer frequency, TF over GST control)
GAAACG | 1.36 fold enrichment (6-mer frequency, TF over GST control) | 1.21 fold enrichment (6-mer frequency, TF over GST control) | 1.19 fold enrichment (6-mer frequency, TF over GST control) | 1.14 fold enrichment (6-mer frequency, TF over GST control) | 1.05 fold enrichment (6-mer frequency, TF over GST control) | 1.28 fold enrichment (6-mer frequency, TF over GST control) | 1.27 fold enrichment (6-mer frequency, TF over GST control) | 1.29 fold enrichment (6-mer frequency, TF over GST control)
CTGTCA | 1.03 fold enrichment (6-mer frequency, TF over GST control) | 1.06 fold enrichment (6-mer frequency, TF over GST control) | 1.27 fold enrichment (6-mer frequency, TF over GST control) | 1.13 fold enrichment (6-mer frequency, TF over GST control) | 1.27 fold enrichment (6-mer frequency, TF over GST control) | 1.19 fold enrichment (6-mer frequency, TF over GST control) | 1.16 fold enrichment (6-mer frequency, TF over GST control) | 1.14 fold enrichment (6-mer frequency, TF over GST control)
GCTTGG | 1.03 fold enrichment (6-mer frequency, TF over GST control) | 1.02 fold enrichment (6-mer frequency, TF over GST control) | 1.03 fold enrichment (6-mer frequency, TF over GST control) | 1.07 fold enrichment (6-mer frequency, TF over GST control) | 1.11 fold enrichment (6-mer frequency, TF over GST control) | 1.07 fold enrichment (6-mer frequency, TF over GST control) | 1.14 fold enrichment (6-mer frequency, TF over GST control) | 1.22 fold enrichment (6-mer frequency, TF over GST control)
GTTCAT | 1.1 fold enrichment (6-mer frequency, TF over GST control) | 1.16 fold enrichment (6-mer frequency, TF over GST control) | 1.15 fold enrichment (6-mer frequency, TF over GST control) | 1.18 fold enrichment (6-mer frequency, TF over GST control) | 1.2 fold enrichment (6-mer frequency, TF over GST control) | 1.01 fold enrichment (6-mer frequency, TF over GST control) | 1.04 fold enrichment (6-mer frequency, TF over GST control) | 1.12 fold enrichment (6-mer frequency, TF over GST control)
CATATC | 1.4 fold enrichment (6-mer frequency, TF over GST control) | 1.36 fold enrichment (6-mer frequency, TF over GST control) | 1.23 fold enrichment (6-mer frequency, TF over GST control) | 1.29 fold enrichment (6-mer frequency, TF over GST control) | 1.24 fold enrichment (6-mer frequency, TF over GST control) | 1.41 fold enrichment (6-mer frequency, TF over GST control) | 1.28 fold enrichment (6-mer frequency, TF over GST control) | 1.41 fold enrichment (6-mer frequency, TF over GST control)
CGGATG | 2.16 fold enrichment (6-mer frequency, TF over GST control) | 1.71 fold enrichment (6-mer frequency, TF over GST control) | 1.48 fold enrichment (6-mer frequency, TF over GST control) | 1.36 fold enrichment (6-mer frequency, TF over GST control) | 1.31 fold enrichment (6-mer frequency, TF over GST control) | 1.39 fold enrichment (6-mer frequency, TF over GST control) | 1.48 fold enrichment (6-mer frequency, TF over GST control) | 1.74 fold enrichment (6-mer frequency, TF over GST control)
CGTCAA | 1.08 fold enrichment (6-mer frequency, TF over GST control) | 1.08 fold enrichment (6-mer frequency, TF over GST control) | 1.19 fold enrichment (6-mer frequency, TF over GST control) | 1.15 fold enrichment (6-mer frequency, TF over GST control) | 1.12 fold enrichment (6-mer frequency, TF over GST control) | 1.2 fold enrichment (6-mer frequency, TF over GST control) | 1.2 fold enrichment (6-mer frequency, TF over GST control) | 1.12 fold enrichment (6-mer frequency, TF over GST control)
CCTTGT | 1.09 fold enrichment (6-mer frequency, TF over GST control) | 1.32 fold enrichment (6-mer frequency, TF over GST control) | 1.11 fold enrichment (6-mer frequency, TF over GST control) | 1.29 fold enrichment (6-mer frequency, TF over GST control) | 1.37 fold enrichment (6-mer frequency, TF over GST control) | 1.03 fold enrichment (6-mer frequency, TF over GST control) | 1.08 fold enrichment (6-mer frequency, TF over GST control) | 1.26 fold enrichment (6-mer frequency, TF over GST control)
TCACAG | 1.09 fold enrichment (6-mer frequency, TF over GST control) | 1.07 fold enrichment (6-mer frequency, TF over GST control) | 1.04 fold enrichment (6-mer frequency, TF over GST control) | 1.17 fold enrichment (6-mer frequency, TF over GST control) | 1.04 fold enrichment (6-mer frequency, TF over GST control) | 1.28 fold enrichment (6-mer frequency, TF over GST control) | 1.13 fold enrichment (6-mer frequency, TF over GST control) | 1.05 fold enrichment (6-mer frequency, TF over GST control)
ATGCGG | 1.13 fold enrichment (6-mer frequency, TF over GST control) | 1.29 fold enrichment (6-mer frequency, TF over GST control) | 1.49 fold enrichment (6-mer frequency, TF over GST control) | 1.23 fold enrichment (6-mer frequency, TF over GST control) | 1.15 fold enrichment (6-mer frequency, TF over GST control) | 1.27 fold enrichment (6-mer frequency, TF over GST control) | 1.63 fold enrichment (6-mer frequency, TF over GST control) | 1.24 fold enrichment (6-mer frequency, TF over GST control)
